From PubChem BioAssay (NCI)
About 83,000 compounds went through this panel and 20% of them were active in at least one assay; those are over-represented in the sample as a whole.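 96-well plates, one dose, 48 hours. Percent growth reported; active if below 10.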 A number with no mark means an inactive call. Active and inactive are the calls of the source. *1 amine or outer side, *2 acyl side, *3 side chain or, on linkers, in order; H or OH if unused. Where a SMILES comes first, the peptide text is derived from it. Bridges are numbered along the chain shown (N, C = ends). Roman numbers before positions name the chains, in order. [ ]: non-standard residue; d: D form. The star is where a group is joined. Actinocin(1to9) = Cc1c2oc3c(C)ccc(C(=O)[*:2])c3nc-2c(C(=O)[*:1])c(N)c1=O; X5 = CCC(=O)CC1CC(C)CC(C(=O)[*:2])N1[*:1]; NMeV = CN[CH](C(=O)O)C(C)C; X4 = CCCCCCCCC(C)C(=O)*; Aib = CC(C)(N)C(=O)O; X6 = CC(CN(C)CCO)N*; Sar = CNCC(=O)O

Legend:
Assay in all cases: NCI-60 one-dose screen, 48 h (100 = growth as untreated, 0 = no growth, -100 = all killed)
Settings in all cases: 10 µM unless noted
T-47D breast = test system: T-47D breast
BT-549 breast = test system: BT-549 breast
MDA-MB-435 melanoma = test system: MDA-MB-435 melanoma
SW-620 colon = test system: SW-620 colon
MCF7 breast = test system: MCF7 breast
HCT-116 colon = test system: HCT-116 colon
HCC-2998 colon = test system: HCC-2998 colon
KM12 colon = test system: KM12 colon

O=C1C=CC(=O)N1c1cc(Cl)c(Cl)cc1Cl
growth (T-47D breast): 103% | growth (BT-549 breast): 97.9% | growth (MDA-MB-435 melanoma): 106% | growth (SW-620 colon): 110% | growth (MCF7 breast): 87.8% | growth (HCT-116 colon): 90% | growth (HCC-2998 colon): 103% | growth (KM12 colon): 106%

CC(C)Nc1ccc(Nc2ccc(NC(C)C)cc2)cc1
growth (T-47D breast): 31.9% | growth (BT-549 breast): 53.2% | growth (MDA-MB-435 melanoma): 51.4% | growth (SW-620 colon): 47.9% | growth (MCF7 breast): 28.9% | growth (HCT-116 colon): 25.7% | growth (HCC-2998 colon): 61.2% | growth (KM12 colon): 29.3%

COc1cc(/C=C2\SC(=S)N(/C=C/c3nc4ccccc4[nH]c3=O)C2=O)cc(OC)c1OC
growth (T-47D breast): 52.6% | growth (BT-549 breast): 80.8% | growth (MDA-MB-435 melanoma): 81.9% | growth (SW-620 colon): 91.2% | growth (MCF7 breast): 82.1% | growth (HCT-116 colon): 78.8% | growth (HCC-2998 colon): 87.5% | growth (KM12 colon): 90.4%

CCCCCCCCC(C)C(=O)N1CCCC1C(=O)N1C(CC(=O)CC)CC(C)CC1C(=O)NC(C)C(=O)NC(C)(C)C(=O)NC(C)(C)C(=O)NC(C(=O)NC(C)C(=O)NC(C)(C)C(=O)NC(C)(C)C(=O)NC(C)CN(C)CCO)C(C)CC (stereo not given) (X4-P[X5]A[Aib][Aib]IA[Aib][Aib]-X6; configuration not given here)
growth (T-47D breast): -16.5% (active) | growth (BT-549 breast): -80.3% (active) | growth (MDA-MB-435 melanoma): -18.8% (active) | growth (SW-620 colon): -81.4% (active) | growth (MCF7 breast): -80.7% (active) | growth (HCT-116 colon): -88.8% (active) | growth (KM12 colon): -75.8% (active)

CCCCCCCCCCCCNCCCc1ccccc1
growth (T-47D breast): 54.9% | growth (BT-549 breast): 85.9% | growth (MDA-MB-435 melanoma): 100% | growth (SW-620 colon): 46.1% | growth (MCF7 breast): 25.4% | growth (HCT-116 colon): 20.4% | growth (KM12 colon): 27.2%

CN1CSC(=S)N(Cc2ccccc2)C1
growth (T-47D breast): 43.1% | growth (BT-549 breast): 80.3% | growth (MDA-MB-435 melanoma): 77.9% | growth (SW-620 colon): 35.4% | growth (MCF7 breast): 33.5% | growth (HCT-116 colon): 25.9% | growth (KM12 colon): 40.8%

CCCN(CCC)C(=O)c1ccc(C)cc1
growth (T-47D breast): 78.5% | growth (BT-549 breast): 102% | growth (MDA-MB-435 melanoma): 104% | growth (SW-620 colon): 94.9% | growth (HCT-116 colon): 98.3% | growth (HCC-2998 colon): 87.4% | growth (KM12 colon): 102%

CCCCCCCCCCCC1=NCCCN1CCCC
growth (T-47D breast): 97.4% | growth (BT-549 breast): 94.6% | growth (MDA-MB-435 melanoma): 110% | growth (SW-620 colon): 97.5% | growth (MCF7 breast): 91.1% | growth (HCT-116 colon): 83.6% | growth (HCC-2998 colon): 75.7% | growth (KM12 colon): 103%

CN(C)c1ccc(/C=C/c2nccc3ccccc23)cc1
growth (T-47D breast): 40.2% | growth (BT-549 breast): 84.1% | growth (MDA-MB-435 melanoma): 55.7% | growth (SW-620 colon): 84.1% | growth (HCT-116 colon): 81.5% | growth (HCC-2998 colon): 82.9% | growth (KM12 colon): 73.3%

NC(=S)Nc1ccc2c(c1)Cc1ccccc1-2
growth (T-47D breast): 81.9% | growth (BT-549 breast): 79.4% | growth (MDA-MB-435 melanoma): 110% | growth (SW-620 colon): 94.7% | growth (HCT-116 colon): 94.8% | growth (HCC-2998 colon): 97.6% | growth (KM12 colon): 95.1%

CN(C)c1ccc(C(=C2C=CC(=[N+](C)C)C=C2)c2ccc(N(C)C)cc2)cc1
growth (T-47D breast): -19.2% (active) | growth (BT-549 breast): -66% (active) | growth (MDA-MB-435 melanoma): -82.6% (active) | growth (SW-620 colon): -67.2% (active) | growth (MCF7 breast): -71.6% (active) | growth (HCT-116 colon): -83.3% (active) | growth (HCC-2998 colon): -91.6% (active) | growth (KM12 colon): -95.6% (active)

S=C(S)OCN1CCOCC1
growth (T-47D breast): 88.1% | growth (BT-549 breast): 100% | growth (MDA-MB-435 melanoma): 88.4% | growth (SW-620 colon): 74.8% | growth (HCT-116 colon): 98.8% | growth (HCC-2998 colon): 97.4%

CCCCCC[C@@H](O)C/C=C\CCCCCCCC(=O)OCCOC
growth (T-47D breast): 94.3% | growth (BT-549 breast): 99% | growth (MDA-MB-435 melanoma): 110% | growth (SW-620 colon): 102% | growth (MCF7 breast): 100% | growth (HCT-116 colon): 89.2% | growth (KM12 colon): 102%

CCCCCCCCCCCC[n+]1ccccc1 (tested in a mixture with another compound)
growth (T-47D breast): 14.4% | growth (BT-549 breast): -57.6% (active) | growth (MDA-MB-435 melanoma): -74% (active) | growth (SW-620 colon): 0.841% (active) | growth (HCT-116 colon): -9.07% (active) | growth (HCC-2998 colon): -47.7% (active) | growth (KM12 colon): -95.7% (active)

CN(C)CCN(C)CC(C)(C)C(=O)/C=C/c1ccc(Cl)c(Cl)c1
growth (T-47D breast): -56.7% [100 µM] (active) | growth (BT-549 breast): -96% [100 µM] (active) | growth (MDA-MB-435 melanoma): -96.5% [100 µM] (active) | growth (SW-620 colon): -81.1% [100 µM] (active) | growth (HCT-116 colon): -93.4% [100 µM] (active) | growth (HCC-2998 colon): -90.4% [100 µM] (active) | growth (KM12 colon): -93.4% [100 µM] (active)

CCC(C)C1NC(=O)C(NC(=O)c2c3nc4c(C(=O)NC5C(=O)NC(C(C)CC)C(=O)N6CCCC6C(=O)N(C)CC(=O)N(C)C(C(C)C)C(=O)OC5C)ccc(C)c4oc-3c(C)c(=O)c2N)C(C)OC(=O)C(C(C)C)N(C)C(=O)CN(C)C(=O)C2CCCN2C1=O (stereo not given) (I: TIP[Sar][NMeV] / II: TIP[Sar][NMeV]; ester I:1-I:C, II:1-II:C; linker I:N-II:N via Actinocin(1to9); configuration not given here)
growth (T-47D breast): -8.27% (active) | growth (BT-549 breast): -41.6% (active) | growth (MDA-MB-435 melanoma): -91.1% (active) | growth (SW-620 colon): -20.8% (active) | growth (MCF7 breast): -26.2% (active) | growth (HCT-116 colon): 0.361% (active) | growth (KM12 colon): -25.6% (active)

COc1ccc2nc3cc([N+](=O)[O-])ccc3c(NNc3ccccc3)c2c1
growth (T-47D breast): 77.9% | growth (BT-549 breast): 67.3% | growth (MDA-MB-435 melanoma): 107% | growth (SW-620 colon): 86.1% | growth (MCF7 breast): 72.9% | growth (HCT-116 colon): 41.2% | growth (KM12 colon): 81.7%

CC(C)=C1C=C2CC[C@@H]3[C@](C)(CCC[C@@]3(C)C(=O)O)[C@H]2CC1
growth (T-47D breast): 97.6% | growth (BT-549 breast): 126% | growth (MDA-MB-435 melanoma): 101% | growth (SW-620 colon): 102% | growth (MCF7 breast): 95.9% | growth (HCT-116 colon): 107% | growth (KM12 colon): 101%

c1ccc(C2NCCNC2c2ccccc2)cc1 (stereo not given)
growth (T-47D breast): 104% | growth (BT-549 breast): 103% | growth (MDA-MB-435 melanoma): 102% | growth (SW-620 colon): 101% | growth (MCF7 breast): 103% | growth (HCT-116 colon): 104% | growth (KM12 colon): 110%

Oc1ccc(Nc2ccc3ccccc3c2)cc1
growth (T-47D breast): 52.6% | growth (BT-549 breast): 74.3% | growth (MDA-MB-435 melanoma): 51.3% | growth (SW-620 colon): 66.2% | growth (MCF7 breast): 64.7% | growth (HCT-116 colon): 70.8% | growth (KM12 colon): 35.6%

C[C@@]1(CO)[C@H](O)CC[C@@]2(C)[C@H]1CC[C@H]1C[C@@H]3C[C@@]12CC[C@@]3(O)COC(=O)CN
growth (T-47D breast): 61.8% | growth (BT-549 breast): 46.3% | growth (MDA-MB-435 melanoma): 55.1% | growth (SW-620 colon): 50.9% | growth (MCF7 breast): 36.9% | growth (HCT-116 colon): 33.3% | growth (KM12 colon): 61.8%

Cc1nc([N+](=O)[O-])c(Sc2nncc(-c3ccccc3)n2)n1C
growth (T-47D breast): 15.3% | growth (BT-549 breast): 66.6% | growth (MDA-MB-435 melanoma): 76.3% | growth (SW-620 colon): 77.1% | growth (HCT-116 colon): 53.2% | growth (HCC-2998 colon): 98.3% | growth (KM12 colon): 104%

CC1C(c2ccccc2)OCCN1C(=S)Nc1ccc(S(=O)(=O)N2CCCCC2)cc1 (stereo not given)
growth (T-47D breast): 96.9% | growth (BT-549 breast): 97.6% | growth (MDA-MB-435 melanoma): 89.4% | growth (SW-620 colon): 87.6% | growth (MCF7 breast): 91.3% | growth (HCT-116 colon): 91.8% | growth (KM12 colon): 92.1%

CCN1CCCC(Nc2cc(C)nc(/N=C(/N)Nc3ccc(Cl)c(Cl)c3)n2)C1 (stereo not given)
growth (T-47D breast): -49.2% (active) | growth (BT-549 breast): -59.5% (active) | growth (MDA-MB-435 melanoma): -51.7% (active) | growth (SW-620 colon): -59.3% (active) | growth (HCT-116 colon): -54.9% (active) | growth (HCC-2998 colon): -71.5% (active) | growth (KM12 colon): -14.8% (active)

CCc1cccc(CC)c1N1C(=O)C=CC1=O
growth (T-47D breast): 102% | growth (BT-549 breast): 116% | growth (MDA-MB-435 melanoma): 111% | growth (SW-620 colon): 108% | growth (MCF7 breast): 110% | growth (HCT-116 colon): 88.5% | growth (HCC-2998 colon): 117% | growth (KM12 colon): 110%
